These results are taken from PubChem BioAssay (NCATS).

Unmarked numbers belong to inactive results. Activity calls are given as the source filed them. Calls follow the shape of the dose curve; as a rule, active = well fitted inhibition curve with a large enough effect; inconclusive = small, poorly fitted or top-dose-only effect; inactive = flat fitted curve, though single readings scatter.

The assay deals with DNA dC->dU-editing enzyme APOBEC-3G (Homo sapiens) (UniProt Q9HC16). The experiment in a line: qHTS for inhibitors of Vif-A3G interactions: Validation (AID 588379). Also: 0% is about no effect. Particulars: Vif-A3G protein interaction assay; series mostly up to 46.1 µM; activity change, negative = inhibition: at the top concentration. An excerpt: The recent discovery and characterization of host restriction factors, which provide a potent defense to invading retroviruses, has provided new targets for antiviral drug development. APOBEC3G (A3G) and APOBEC3F (A3F) are potent cytidine deaminases that block HIV-1 replication; HIV-1 expresses the Vif protein, which counteracts A3G and A3F by binding to them and inducing their proteasomal degradation.
Sequence of DNA dC->dU-editing enzyme APOBEC-3G (Homo sapiens) (Q9HC16 whole entry, looked up): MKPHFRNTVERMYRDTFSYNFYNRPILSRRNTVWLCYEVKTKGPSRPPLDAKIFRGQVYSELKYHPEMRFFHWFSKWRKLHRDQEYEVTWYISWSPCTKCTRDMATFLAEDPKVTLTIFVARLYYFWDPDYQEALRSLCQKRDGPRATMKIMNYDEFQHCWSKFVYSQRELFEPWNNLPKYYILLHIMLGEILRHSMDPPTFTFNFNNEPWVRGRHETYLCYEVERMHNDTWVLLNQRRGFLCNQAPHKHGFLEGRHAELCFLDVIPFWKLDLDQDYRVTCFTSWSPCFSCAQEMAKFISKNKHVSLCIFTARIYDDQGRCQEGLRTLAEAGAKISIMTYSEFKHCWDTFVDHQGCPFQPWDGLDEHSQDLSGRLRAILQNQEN
The Vif-A3G and Vif-A3F interactions provide two potential targets for development of small molecules which can interfere with the ability of Vif to degrade A3G or A3F. […] To identify inhibitors that can interfere with Vif mediated degradation of A3G and A3F, we have developed Hela cell lines that stably express A3G or A3F tagged with eYFP at the C-terminal end (A3G-eYFP or A3F-eYFP, respectively) and Vif. In the absence of an inhibitor, Vif induces degradation of A3G-eYFP and A3F-eYFP, and the cells are not fluorescent. In the presence of an inhibitor, it is expected that Vif will be unable to degrade A3G-eYFP and/or A3F-eYFP, resulting in an increase in yellow fluorescence. In this assays Vif A3G was screened against the Molecular Library Small Molecile Repository (MLSMR).
NIH Chemical Genomics Center [NCGC]
NIH Molecular Libraries Probe Centers Network [MLPCN]
Assay Submitter (PI): Vinay Pathak, National Cancer Institute
5 uL of 700 cells/well of A3G-YFP cells are dispensed into black, clear bottom plates. The plates are incubated overnight at 37 deg C. 23 nL of compounds are added by pintool. The plates are incubated overnight at 37 deg C and then read on the TTP Acumen (Ex 488/ Em 500-530).
Background: Quantitative high-throughput screening tests each substance at several concentrations.
With `COc1ccc(-c2coc3cc(O)cc(O)c3c2=O)cc1`, the “activity change, negative = inhibition” value was 3.17%.

As for `O=c1c(O)c(-c2ccc(O)cc2)oc2cc(O)cc(O)c12`, the “activity change, negative = inhibition” value was -0.0637%.

For the molecule `COc1ccccc1N1CCN(CCCNc2cc(=O)n(C)c(=O)n2C)CC1`, the “activity change, negative = inhibition” value was -5.37%.

For `CS(=O)c1ccc(-c2nc(-c3ccc(F)cc3)c(-c3ccncc3)[nH]2)cc1` (stereo not drawn), the outcome was inactive.

`CC(C)[C@H](CO)Nc1nc(Nc2ccc(C(=O)O)c(Cl)c2)c2ncn(C(C)C)c2n1`: the “activity change, negative = inhibition” value was -7.21%.

On to `CCCCCCCCCCCC1=C(O)C(=O)C=C(O)C1=O`, for which the outcome was inactive.

On to `COc1ccc(-c2coc3cc(O)ccc3c2=O)cc1`, for which the “activity change, negative = inhibition” value is 2.29%.

On to `COc1ccc(Cc2nccc3cc(OC)c(OC)cc23)cc1OC`, for which the “activity change, negative = inhibition” value is 1.97%.

Turning to `O=c1cc(-c2ccccc2)oc2cc(O)cc(O)c12`, the “activity change, negative = inhibition” value is 0.486%.

As to `O=C(O)c1cc(O)c2c(c1)C(=O)c1cccc(O)c1C2=O`, the “activity change, negative = inhibition” value is -3.05%.

In the case of `COc1cccc(-c2cc(=O)c3ccccc3o2)c1N`, the “activity change, negative = inhibition” value was -4.14%.

Consider `O=c1cc(-c2ccc(O)cc2)oc2cc(O)cc(O)c12`, for which the call was inactive.

Turning to `CC/C(=C(\c1ccccc1)c1ccc(OCCN(C)C)cc1)c1ccccc1`, the “activity change, negative = inhibition” value is 1.65%.

Consider `O=c1c(-c2ccc(O)cc2)coc2cc(O)ccc12`, for which the call was inactive.

On to `COc1ccc2c3c1OC1C[C@@H](O)C=C[C@@]31CCN(C)C2` (stereo partly drawn), for which the “activity change, negative = inhibition” value was 3.11%.

Regarding `CCN1CCC[C@H]1CNC(=O)c1cc(S(N)(=O)=O)ccc1OC`, the “activity change, negative = inhibition” value is 0.198%.

As for `COCCCCC(=NOCCN)c1ccc(C(F)(F)F)cc1`, the “activity change, negative = inhibition” value is 3.55%.

Turning to `O=c1cc(-c2ccccc2)oc2cc(O)c(O)c(O)c12`, the call was inactive.
